Measurements as given in PubChem BioAssay AID1159580 (chemical genetic matrix, 2015).
About 2,000 (36%) of roughly 5,500 compounds were called active. Roughly 18% stayed inconclusive and do not appear here. Rule as the data show it: active = normalized growth mostly below about 0.91 (no sharp cut-off); inconclusive = no clear call, values can overlap the other calls; inactive = mostly above about 0.92. The list shows a part of the results.

Assay: chemical genetic growth profiling, strain panel (AID 1159580);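 also: tested at 20 µM; growth read once vehicle control cultures reached saturation at 30 °C; 1 = growth at the plate median or of vehicle wells; lower values mean less growth of the strain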
Settings: growth OD

Measured: normalized growth

COc1cc(O)c(C(=O)O)c(O)c1
active: S. cerevisiae deletion strains, locus YLR113W, strain HOG1, hits give low values 0.83 | S. cerevisiae deletion strains, locus YPL256C, strain CLN2, hits give low values 0.824
inactive: S. cerevisiae deletion strains, locus YJR075W, strain HOC1, hits give low values 1 | S. cerevisiae deletion strains, locus YKL009W, strain mrt4, hits give low values 1.01 | S. cerevisiae deletion strains, locus YKL068W, hits give low values 0.954 | S. cerevisiae deletion strains, locus YKL085W, strain MDH1 (second series), hits give low values 0.961 | S. cerevisiae deletion strains, locus YKL085W, strain MDH1, hits give low values 0.961 | S. cerevisiae deletion strains, locus YKL160W, strain elf1, hits give low values 1 | S. cerevisiae deletion strains, locus YKL190W, strain CNB1, hits give low values 1.01 | S. cerevisiae deletion strains, locus YKR001C, strain vps1, hits give low values 1.02 | S. cerevisiae deletion strains, locus YKR026C, strain gcn3, hits give low values 0.986 | S. cerevisiae deletion strains, locus YKR091W, strain srl3, hits give low values 0.991 | S. cerevisiae deletion strains, locus YLL001W, strain dnm1, hits give low values 0.981 | S. cerevisiae deletion strains, locus YLL026W, hits give low values 1 | S. cerevisiae deletion strains, locus YLL041C, strain sdh2, hits give low values 0.986 | S. cerevisiae deletion strains, locus YLR027C, strain aat2, hits give low values 0.983 | S. cerevisiae deletion strains, locus YLR039C, strain RIC1, hits give low values 1.06 | S. cerevisiae deletion strains, locus YLR058C, strain SHM2, hits give low values 1 | S. cerevisiae deletion strains, locus YLR102C, strain apc9, hits give low values 0.997 | S. cerevisiae deletion strains, locus YLR221C, strain rsa3, hits give low values 1 | S. cerevisiae deletion strains, locus YLR258W, strain gsy2, hits give low values 0.998 | S. cerevisiae deletion strains, locus YLR262C, strain YPT6 (second series), hits give low values 1.02 | S. cerevisiae deletion strains, locus YLR262C, strain YPT6, hits give low values 1.02 | S. cerevisiae deletion strains, locus YLR268W, strain sec22, hits give low values 0.995 | S. cerevisiae deletion strains, locus YLR320W, strain mms22, hits give low values 1.01 | S. cerevisiae deletion strains, locus YLR330W, strain CHS5, hits give low values 0.991 | S. cerevisiae deletion strains, locus YLR342W, strain FKS1 (second series), hits give low values 1.06 | S. cerevisiae deletion strains, locus YLR342W, strain FKS1, hits give low values 0.99 | S. cerevisiae deletion strains, locus YLR357W, strain rsc2, hits give low values 1.01 | S. cerevisiae deletion strains, locus YLR370C, strain arc18, hits give low values 0.99 | S. cerevisiae deletion strains, locus YLR371W, strain rom2, hits give low values 0.999 | S. cerevisiae deletion strains, locus YLR384C, strain iki3, hits give low values 0.985 | S. cerevisiae deletion strains, locus YLR418C, strain cdc73, hits give low values 1.01 | S. cerevisiae deletion strains, locus YML016C, strain PPZ1, hits give low values 0.999 | S. cerevisiae deletion strains, locus YML032C, strain rad52, hits give low values 1.04 | S. cerevisiae deletion strains, locus YML120C, strain ndi1, hits give low values 0.998 | S. cerevisiae deletion strains, locus YML124C, strain tub3, hits give low values 0.992 | S. cerevisiae deletion strains, locus YMR058W, strain fet3, hits give low values 0.999 | S. cerevisiae deletion strains, locus YMR078C, strain ctf18, hits give low values 1.01 | S. cerevisiae deletion strains, locus YMR125W, strain sto1, hits give low values 0.973 | S. cerevisiae deletion strains, locus YMR129W, hits give low values 0.986 | S. cerevisiae deletion strains, locus YMR205C, strain PFK2, hits give low values 1.01 | S. cerevisiae deletion strains, locus YMR223W, strain ubp8, hits give low values 1.03 | S. cerevisiae deletion strains, locus YMR231W, strain pep5, hits give low values 0.984 | S. cerevisiae deletion strains, locus YMR263W, strain SAP30, hits give low values 1 | S. cerevisiae deletion strains, locus YMR307W, strain GAS1, hits give low values 1.03 | S. cerevisiae deletion strains, locus YNL067W, strain RPL9B, hits give low values 1 | S. cerevisiae deletion strains, locus YNL071W, strain lat1, hits give low values 0.99 | S. cerevisiae deletion strains, locus YNL128W, strain TEP1, hits give low values 1 | S. cerevisiae deletion strains, locus YNL153C, strain GIM3, hits give low values 0.998 | S. cerevisiae deletion strains, locus YNL183C, strain NPR1, hits give low values 0.84 | S. cerevisiae deletion strains, locus YNL209W, strain ssb2, hits give low values 0.981 | S. cerevisiae deletion strains, locus YNL233W, strain BNI4, hits give low values 1.01 | S. cerevisiae deletion strains, locus YNL248C, strain rpa49, hits give low values 0.992 | S. cerevisiae deletion strains, locus YNL250W, strain rad50, hits give low values 0.97 | S. cerevisiae deletion strains, locus YNL271C, strain bni1, hits give low values 0.945 | S. cerevisiae deletion strains, locus YNL298W, strain CLA4, hits give low values 0.977 | S. cerevisiae deletion strains, locus YNL307C, strain MCK1, hits give low values 1.02 | S. cerevisiae deletion strains, locus YNL322C, strain KRE1 (second series), hits give low values 0.972 | S. cerevisiae deletion strains, locus YNL322C, strain KRE1, hits give low values 0.99 | S. cerevisiae deletion strains, locus YNR049C, strain mso1, hits give low values 0.98 | S. cerevisiae deletion strains, locus YNR052C, strain pop2, hits give low values 1.02 | S. cerevisiae deletion strains, locus YOL006C, strain TOP1, hits give low values 1.04 | S. cerevisiae deletion strains, locus YOL012C, strain htz1 0.943 | S. cerevisiae deletion strains, locus YOL147C, strain pex11, hits give low values 1 | S. cerevisiae deletion strains, locus YOR001W, strain rrp6, hits give low values 0.999 | S. cerevisiae deletion strains, locus YOR061W, strain CKA2, hits give low values 1.01 | S. cerevisiae deletion strains, locus YOR069W, strain VPS5, hits give low values 0.993 | S. cerevisiae deletion strains, locus YOR070C, strain gyp1, hits give low values 0.994 | S. cerevisiae deletion strains, locus YOR080W, strain dia2, hits give low values 1 | S. cerevisiae deletion strains, locus YOR083W, strain WHI5, hits give low values 1.01 | S. cerevisiae deletion strains, locus YOR106W, strain vam3, hits give low values 1.01 | S. cerevisiae deletion strains, locus YOR136W, strain idh2, hits give low values 1.03 | S. cerevisiae deletion strains, locus YOR144C, strain elg1, hits give low values 1 | S. cerevisiae deletion strains, locus YOR184W, strain ser1, hits give low values 1.04 | S. cerevisiae deletion strains, locus YOR231W, strain MKK1, hits give low values 0.885 | S. cerevisiae deletion strains, locus YOR265W, strain rbl2, hits give low values 0.997 | S. cerevisiae deletion strains, locus YOR270C, strain vph1, hits give low values 1.02 | S. cerevisiae deletion strains, locus YOR290C, strain snf2, hits give low values 1.01 | S. cerevisiae deletion strains, locus YOR316C, strain cot1, hits give low values 1 | S. cerevisiae deletion strains, locus YPL051W, strain arl3, hits give low values 0.986 | S. cerevisiae deletion strains, locus YPL055C, strain LGE1, hits give low values 1.01 | S. cerevisiae deletion strains, locus YPL078C, strain atp4, hits give low values 0.992 | S. cerevisiae deletion strains, locus YPL106C, strain sse1, hits give low values 0.982 | S. cerevisiae deletion strains, locus YPL240C, strain hsp82, hits give low values 1 | S. cerevisiae deletion strains, locus YPL241C, strain CIN2, hits give low values 0.997 | S. cerevisiae deletion strains, locus YPR119W, strain clb2, hits give low values 0.987 | S. cerevisiae deletion strains, locus YPR141C, strain kar3, hits give low values 0.968 | S. cerevisiae deletion strains, locus YPR163C, strain tif3, hits give low values 1.01 | S. cerevisiae deletion strains, locus YPR167C, strain met16, hits give low values 1 | S. cerevisiae deletion strains, strain wtn01, hits give low values 1.01 | S. cerevisiae strains, strain wild type, hits give low values 1
